Source: PubChem BioAssay (NCI)
About 83,000 compounds went through this panel and 20% of them were active in at least one assay; those are over-represented in the sample as a whole.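 Treatment: one concentration, 48 hours, 96-well format. Scoring: percent growth, with anything below 10 considered active.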 Unmarked numbers belong to inactive results. Activity calls are given as the source filed them.

Test system: NCI-H522 lung
Assay: NCI-60 one-dose screen, 48 h (100 = growth as untreated, 0 = no growth, -100 = all killed)
Conditions: 10 µM
Experimental: Growth inhibition of the NCI-H522 human Non-Small Cell Lung tumor cell line is measured as a screen for anti-cancer activity. Cells are grown in 96 well plates and exposed to the test compound for 48 hours. Compounds are tested at a single concentration, which is 10^-5 M for most compounds. The reported endpoint is percent growth (GI% or GIPRCNT), where numbers from 0 - 100% represent growth inhibition, and numbers from -100% - 0 represent cell death. For example, a value of 40 represents 60% growth inhibition. A value of 0 means no net growth occurred over the course of the experiment. A value of -40 indicates 40% of cells at the beginning of the experiment died by the end of the experiment. A value of -100 means all cells are dead at the end of the experiment.
NCI-60 Human Tumor Cell Lines Screen was performed using the standard one-dose NCI protocol, which is described in more detail at https://dtp.cancer.gov/discovery_development/nci-60/default.htm.
Compounds with GIPRCNT values below 10 were considered active. Activity score was based on GIPRCNT using the following formula: […]
Score is 0 for GIPRCNT values of 100 or above, 50 for GIPRCNT values of 0, and 100 for GIPRCNT values of -100.

With `Cc1nc2ccccc2c(N)c1-c1cc(C)c2c(C)nc3ccccc3c2n1` as the molecule, how does the growth read?
The growth was 68.6%.

How did the growth turn out when `O=C(Nc1cccc(-n2cc(-c3ccncc3)c(-c3ccc(O)c(Cl)c3)n2)c1)c1cccc(C(F)(F)F)c1` was run?
The growth was 28.2%.

How did the growth turn out when `COc1ccc(-c2csc(NC(=O)CSc3nc(C)c(-c4ccccc4)n3Nc3ccccc3)n2)cc1` was run?
Its growth is 58.2%.

For `COc1ccc(-c2nn(-c3cccc(NC(=O)c4ccc(Cl)c(Cl)c4)c3)cc2-c2ccncc2)cc1Cl`, which growth is on record?
Its growth is 33.3%.

`c1ccc(C(NC2CC3CCC2C3)c2ccccc2)cc1` (stereo not given) was tested. Which growth did it give?
The growth was 85.5%.

How did the growth turn out when `NC(=O)CC1(c2ccccc2)CCCCC1` was run?
The growth was 96%.

How did the growth turn out when `Cc1ccc(-c2n[nH]c(=O)c3noc(-c4ccc(C)cc4)c23)cc1` was run?
Its growth is 16.4%.

How did the growth turn out when `Cc1cccc2c1O/C(=C\c1ccc([N+](=O)[O-])o1)C2=O` was run?
The growth was -77.4% (active).

How did the growth turn out when `CC/C(=C(/c1ccc(OCCN(C)C)cc1)c1ccc(OC(=O)CCCCCCCCC(=O)c2c(C)[nH]c(/C=C3\N=C(c4ccc[nH]4)C=C3OC)c2C)cc1)c1ccccc1` was run?
The growth was 54.5%.

With `O=C(c1ccc(Cl)cc1Cl)N1CCOCC1` as the molecule, how does the growth read?
The growth was 103%.

With `CC(=O)n1c(-c2ccc(Cl)c(Cl)c2)cn(-c2ccc(Cl)cc2)c1=O` as the molecule, how does the growth read?
The growth was 36.7%.

`Cn1c([N+](=O)[O-])cnc1/C=C1\Oc2ccccc2C1=O` was tested. Which growth did it give?
Its growth is -48.5% (active).

`CC(=O)N1C/C(=C/c2ccc(Cl)cc2)C(=O)/C(=C/c2ccc(Cl)cc2)C1` was tested. Which growth did it give?
Its growth is -66.4% (active).

With `CCOC(=O)N1C/C(=C/c2ccc(Cl)cc2)C(=O)/C(=C/c2ccc(Cl)cc2)C1` as the molecule, how does the growth read?
The growth was 65.5%.

Which growth does the source give for `CCC(=O)N1C/C(=C/c2ccc(OC)cc2)C(=O)/C(=C/c2ccc(OC)cc2)C1` here?
Its growth is 20.6%.

Which growth does the source give for `COc1cc(/C=C/C(=O)c2ccc(Cl)cc2)ccc1OS(=O)(=O)c1ccc(C)cc1` here?
Its growth is 81.7%.

With `COc1ccc(-c2nc(-c3nc4cc(Cl)c(F)cc4[nH]3)c3ccccn23)cc1` as the molecule, how does the growth read?
The growth was 39.5%.

Which growth does the source give for `CCN(CC)CCSCCN(CC)CC` here?
Its growth is 84.1%.

`COc1ccc2c(c1OC)O/C(=C\c1ncc([N+](=O)[O-])n1C)C2=O` was tested. Which growth did it give?
The growth was -54.5% (active).

How did the growth turn out when `O=C1/C(=C\c2ccc(F)cc2)CN(C(=O)c2ccccc2)C/C1=C\c1ccc(F)cc1` was run?
Its growth is -8.75% (active).

For `Cc1cc(C)c(NC(=O)c2sc3nc4c(cc3c2N)C(=O)CCC4)c(C)c1`, which growth is on record?
Its growth is -14.7% (active).

How did the growth turn out when `Nc1ccc2cc(S(=O)(=O)O)cc(O)c2c1N=Nc1ccc(F)cc1` was run?
The growth was 100%.

`O=C1/C(=C\c2ccc(F)cc2)CN(C(=O)c2ccccc2F)C/C1=C\c1ccc(F)cc1` was tested. Which growth did it give?
The growth was -69.5% (active).

For `Cc1ccc(S(=O)(=O)Oc2ccc3c4c(c(=O)oc3c2)CCCCC4)cc1`, which growth is on record?
Its growth is 57.9%.

How did the growth turn out when `c1ccc2c(c1)oc1c3c(ccc12)NCCC3` was run?
Its growth is 80.9%.

Which growth does the source give for `Cc1cc(C)c2c(n1)sc1c(Nc3ccc(Cl)cc3)ncnc12` here?
The growth was 16.1%.

How did the growth turn out when `Fc1ccc(-c2nnc(-c3c(-c4ccc(F)cc4)nc4ccccn34)o2)cc1` was run?
The growth was 25.9%.

With `CCOCC(=O)C(C#N)c1ccc(Cl)c(Cl)c1` (stereo not given) as the molecule, how does the growth read?
Its growth is 94.4%.

How did the growth turn out when `CC(C)(C)c1cc(Br)cc(C(C)(C)C)c1O` was run?
The growth was 115%.

How did the growth turn out when `CCOC(=O)C(=Cc1ccc(Br)cc1)C(=O)OCC` was run?
The growth was -65.1% (active).

With `COc1cc(Cl)cc(-c2nn(-c3cccc(NC(=O)c4ccc(N5CCOCC5)c(C(F)(F)F)c4)c3)cc2-c2ccncc2)c1` as the molecule, how does the growth read?
Its growth is 52.7%.

For `N#Cc1cccc(OCc2nc(N)nc(N)c2-c2ccc(Cl)c(Cl)c2)c1`, which growth is on record?
Its growth is 8.77% (active).

For `NC1=NC(=O)C(c2ccccc2)(c2ccccc2)S1`, which growth is on record?
The growth was 102%.

Which growth does the source give for `O=C(Nc1cccc(-n2cc(-c3ccncc3)c(-c3ccc(O)c(Cl)c3)n2)c1)c1ccc(Cl)c(Cl)c1` here?
The growth was 41.5%.

For `Cc1cccc(NC2=C(C#N)C(=O)NC3(CCCC3)S2)c1`, which growth is on record?
Its growth is 15.8%.

For `CN(C)c1ccc(-c2cc(-c3cccc(NS(C)(=O)=O)c3)nc(N)c2C#N)cc1`, which growth is on record?
The growth was 7.63% (active).

With `CCc1ccc2c(c1)N(CCO)C1=C(C(=O)OC1)C2c1cc(OC)c(OC)c(OC)c1` (stereo not given) as the molecule, how does the growth read?
Its growth is -40.4% (active).

`ClCCOCCn1cnc2c(Cl)nc(Cl)nc21` was tested. Which growth did it give?
The growth was 60.1%.

For `CC/C(C)=C(\C)C(=O)O`, which growth is on record?
The growth was 89.3%.

With `COc1ccc(N=C2C(=Nc3ccc(OC)cc3)N(c3ccc(N(C)C)cc3)C(=S)N2c2ccc(OC)cc2)cc1` as the molecule, how does the growth read?
The growth was 84.8%.
